Data: PubChem BioAssay (NCATS)
Where “and” joins values, the source holds several entries; their conditions need not be identical. Identical values can stand only once. Inconclusive results are not listed. Calls of active or inactive are those of the source. Unless noted, the call rests on the fitted dose curve; in most records, active means well fitted inhibition curve with a large enough effect; inconclusive means small, poorly fitted or top-dose-only effect; inactive means flat fitted curve, though single readings scatter.

Key:
[1] = Drug repurposing screens with cells derived from glioblastoma tumor samples (AID 1345199); conditions: GBM patient neurospheres viability, ATP luminescence, 48 h; further: nearly all actives have a fitted effect of over 40% in size; further: potency means the concentration at half of the fitted maximal effect; on activity, negative = cell killing: on the % scale 0 is the no-effect control and ±100 the full control effect
How it was run: (§1)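 Primary testing used CD133+ neurospheres from four GBM patients, seven concentrations, 48 h exposure and ATP-based viability; confirmation added three slower-growing patient lines.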

[2] = tested on: astro; experiment: as above; conditions: viability, ATP luminescence, 48 h; series mostly up to 45.9 µM
How it was run: as §1

[3] = molecular target: Nuclear receptor subfamily 1 group I member 2 (Rattus norvegicus) (UniProt Q9R1A7); experiment: qHTS assay for small molecule activators of the rat pregnane X receptor (rPXR) signaling pathway (AID 651751; call rule not given here; further: 0% is about no effect); conditions: rPXR reporter cells, luciferase (One-Glo), 24 h
Sequence of Nuclear receptor subfamily 1 group I member 2 (Rattus norvegicus) (Q9R1A7 whole entry, looked up): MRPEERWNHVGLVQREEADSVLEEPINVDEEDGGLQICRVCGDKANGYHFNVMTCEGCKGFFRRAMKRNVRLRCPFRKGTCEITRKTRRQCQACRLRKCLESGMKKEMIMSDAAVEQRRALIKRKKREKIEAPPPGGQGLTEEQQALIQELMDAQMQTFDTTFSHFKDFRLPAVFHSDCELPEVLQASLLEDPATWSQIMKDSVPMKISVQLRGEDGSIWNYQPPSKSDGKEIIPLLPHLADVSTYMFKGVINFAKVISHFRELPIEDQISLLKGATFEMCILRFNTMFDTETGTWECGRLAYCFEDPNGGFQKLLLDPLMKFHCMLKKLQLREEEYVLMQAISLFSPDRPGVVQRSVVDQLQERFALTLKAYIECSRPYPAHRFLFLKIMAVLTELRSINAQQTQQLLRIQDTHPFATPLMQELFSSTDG

[4] = qHTS assay for small molecule activators of the human pregnane X receptor (PXR) signaling pathway (AID 720659; call rule not given here; further: 0% is about no effect); conditions: DPX-2 HepG2 CYP3A4-luciferase, 24 h; series mostly up to 92.3 µM
[5] = at 45.9 µM (top of the series), tumour line B
[6] = at 45.9 µM (top of the series), tumour line D
[7] = at 46 µM (top of the series), tumour line A
[8] = at 46.1 µM (top of the series), tumour line C
[9] = at 20 µM (top of the series), tumour line C
[10] = at 21.2 µM (top of the series), tumour line B
[11] = at 21.2 µM (top of the series), tumour line D

CC/C=C\C/C=C\C/C=C\CCCCCCCC(=O)O
inactive: activity, negative = cell killing [1, 5] 8.6% | activity, negative = cell killing [1, 6] -7.43% | activity, negative = cell killing [1, 7] -13.9% | activity, negative = cell killing [1, 8] 5.73% | Potency [2] | max response [3] -2.75% | outcome [4]

Nc1nccs1
inactive: activity, negative = cell killing [1, 5] -17.5% | activity, negative = cell killing [1, 6] -10.5% | activity, negative = cell killing [1, 7] -20.4% | activity, negative = cell killing [1, 8] -24.6% | Potency [2] | max response [3] -2.21% | outcome [4]

CCCCC(CC)COS(=O)(=O)O (stereo not drawn)
inactive: activity, negative = cell killing [1, 5] -6.03% | activity, negative = cell killing [1, 6] -2.06% | activity, negative = cell killing [1, 7] -18.8% | activity, negative = cell killing [1, 8] -4.44% | Potency [2] | max response [3] 0.915% | outcome [4]

CC1(O)CCC(C(C)(C)O)CC1 (stereo not drawn)
inactive: activity, negative = cell killing [1, 5] -1.19% | activity, negative = cell killing [1, 6] -26.4% | activity, negative = cell killing [1, 7] -16.9% | activity, negative = cell killing [1, 8] 9.01% | Potency [2]

O=C(O)[C@H]1C(=CCO)O[C@H]2CC(=O)N12
inactive: activity, negative = cell killing [1, 5] -8.67% | activity, negative = cell killing [1, 6] -21.6% | activity, negative = cell killing [1, 7] -18.4% | activity, negative = cell killing [1, 8] -12.5% | Potency [2]

CC1=CCC2CC1C2(C)C (stereo not drawn)
inactive: activity, negative = cell killing [1, 5] -2.1% | activity, negative = cell killing [1, 6] 2.05% | activity, negative = cell killing [1, 7] -19.4% | activity, negative = cell killing [1, 8] 11.1% | Potency [2] | max response [3] 1.07% | outcome [4]

NCCN
inactive: activity, negative = cell killing [1, 5] -1.66% | activity, negative = cell killing [1, 6] -17.5% | activity, negative = cell killing [1, 7] -28.2% | activity, negative = cell killing [1, 8] 1.75% | Potency [2] | max response [3] 4.88% | outcome [4]

CC(=O)Oc1cc(C(F)(F)F)ccc1C(=O)O
inactive: activity, negative = cell killing [1, 9] -16.9% | activity, negative = cell killing [1, 10] -19.3% | activity, negative = cell killing [1, 11] -15.7% | activity, negative = cell killing ([1]; at 21.3 µM (top of the series), tumour line A) -29% | Potency [2]

C[C@H](CCC(=O)O)[C@H]1CC[C@H]2[C@@H]3[C@H](O)C[C@@H]4C[C@H](O)CC[C@]4(C)[C@H]3C[C@H](O)[C@]12C
inactive: activity, negative = cell killing [1, 5] -1.15% | activity, negative = cell killing [1, 6] 1.82% | activity, negative = cell killing [1, 7] -16.5% | activity, negative = cell killing [1, 8] -12.6% | Potency [2] | max response [3] -1% | outcome [4]

CS(=O)(=O)OCC(O)C(O)COS(C)(=O)=O (stereo not drawn)
inactive: activity, negative = cell killing [1, 5] -10.6% | activity, negative = cell killing [1, 6] -10.3% | activity, negative = cell killing [1, 7] -29.4% | activity, negative = cell killing [1, 8] -1.32% | Potency [2]

O=P(O)(O)OP(=O)(O)O
inactive: activity, negative = cell killing [1, 5] -12.9% | activity, negative = cell killing [1, 6] -11% | activity, negative = cell killing [1, 8] -5.23% | Potency [2]

CN(CCO)CC(O)Cn1cnc2c1c(=O)n(C)c(=O)n2C (stereo not drawn) (tested in a mixture with another compound)
inactive: activity, negative = cell killing [1, 5] -0.373% | activity, negative = cell killing [1, 6] -10.7% | activity, negative = cell killing [1, 7] -23.5% | activity, negative = cell killing [1, 8] -30% | Potency [2] | max response [3] -1.56% | outcome [4]

C=CC1=C(C(=O)O)N2C(=O)[C@@H](NC(=O)/C(=N/OCC(=O)O)c3csc(N)n3)[C@H]2SC1 (stereo in doubt)
inactive: activity, negative = cell killing [1, 9] 2.81% | activity, negative = cell killing [1, 10] -6.13% | activity, negative = cell killing [1, 11] -19.8% | Potency [2]

O=C1N=C2SCCN2C(=O)C1Cc1ccc(Cl)cc1 (stereo not drawn)
inactive: activity, negative = cell killing [1, 5] -17.4% | activity, negative = cell killing [1, 6] -11.7% | activity, negative = cell killing [1, 8] -2.54% | Potency [2]

Cc1ncc(COP(=O)(O)O)c(CN)c1O
inactive: activity, negative = cell killing [1, 5] -10.4% | activity, negative = cell killing [1, 6] -17.3% | activity, negative = cell killing [1, 8] -23.4% | Potency [2]

Cc1ccc(S(=O)(=O)O)cc1C
inactive: activity, negative = cell killing [1, 5] -6.15% | activity, negative = cell killing [1, 6] 0.633% | activity, negative = cell killing [1, 7] -2.37% | activity, negative = cell killing [1, 8] -2.17% | Potency [2] | max response [3] 0.795% | outcome [4]

COc1ccc(C(=O)c2ccc(C)cc2)c(O)c1
inactive: activity, negative = cell killing [1, 5] -19.8% | activity, negative = cell killing [1, 6] -4.36% | activity, negative = cell killing [1, 8] -21.4% | Potency [2]

CN(Cc1ccccc1)Cc1ccccc1
inactive: activity, negative = cell killing [1, 5] -11.4% | activity, negative = cell killing [1, 6] 6.3% | activity, negative = cell killing [1, 8] -21.1% | Potency [2]

CCOC(C)OCC
inactive: activity, negative = cell killing [1, 5] -4.71% | activity, negative = cell killing [1, 6] -10.7% | activity, negative = cell killing [1, 7] -12.1% | activity, negative = cell killing [1, 8] -14.4% | max response [3] 0.058% | outcome [4]

NC(=O)[C@H]1O[C@@H](O)[C@H](O)[C@@H](O)[C@@H]1O
inactive: activity, negative = cell killing [1, 5] -7.58% | activity, negative = cell killing [1, 6] -15.7% | activity, negative = cell killing [1, 8] -23.5% | Potency [2]

C[Si](C)(C)O[Si](C)(C)C
inactive: activity, negative = cell killing [1, 5] -9.61% | activity, negative = cell killing [1, 6] -4.16% | activity, negative = cell killing [1, 7] -2.42% | activity, negative = cell killing [1, 8] -22.1% | max response [3] -0.472% | outcome [4]

C=C(C)C1CC=C(C)CC1 (stereo not drawn)
inactive: activity, negative = cell killing [1, 5] -13.3% | activity, negative = cell killing [1, 6] -4.33% | activity, negative = cell killing [1, 7] -25% | activity, negative = cell killing [1, 8] -2.45% | max response [3] 7.4% and -2.46%

O=C(CCCN1CCC(C(=O)c2ccc(F)cc2)CC1)c1ccc(F)cc1
active: Potency ([1]; tumour line A) 8.91 µM
inactive: activity, negative = cell killing [1, 5] -22% | activity, negative = cell killing [1, 8] -4.95% | Potency [2]

CCN(CC)CCOC(=O)c1cccnc1
inactive: activity, negative = cell killing [1, 5] -9.24% | activity, negative = cell killing [1, 6] 9.6% | activity, negative = cell killing [1, 8] -9.84% | Potency [2]

C#C[C@]1(O)CC[C@H]2[C@@H]3CCC4=C(CCC(=O)C4)[C@H]3CC[C@@]21C
inactive: activity, negative = cell killing [1, 9] -4.47% | activity, negative = cell killing [1, 10] -8.06% | activity, negative = cell killing [1, 11] -3.97% | Potency [2]
